# Data taken from ChEMBL document CHEMBL3988442, “University of Dundee, Small-Polar-MMV Screening Library” (2021).
# Screen size: about 69,000 compounds; about 950 (1.4%) showed an effect of 50% or more. The sample holds strong results, similar compounds and a random draw of the others, so the mix is not that of the screen.
# Test system: Mycobacterium tuberculosis
# Assay: Cornell M. t heat shock assay; note: in the data most compounds retested in dose-response had high values
# Type: functional, organism-based
# Parameters: dose or concentration left out as unconfirmed
row,Structure (SMILES),Percent Effect [%]
1,CCNC(=O)Nc1ccc2c(ccn2CC(=O)N(CC)CC)c1,47.91
2,CNc1ncc2c(n1)CN(CCc1ccc(F)cc1)C2=O,-20.93
3,CCOC(=O)C(C)Nc1cccc(COCc2ccco2)c1 (stereo not given),104.6
4,O=C(CN1CCCCCC1)NCc1cccnc1Oc1ccccc1,2.86
5,CCc1cccc2c(CC(=O)N(C)CCN(C)C)c(C)[nH]c12.O=C(O)CC(O)(CC(=O)O)C(=O)O,1.394
6,Cc1nc(Nc2cnccn2)cc(C2CN(C(C)C)C2)n1.O=CO,-9.635
7,CCC(C)(C)NC(=O)c1ncn2c1CN(C)S(=O)(=O)c1ccccc1-2.O=C(O)C(F)(F)F,-13.28
8,CN(C)CCNC(=O)c1sc2ccccc2c1C1CCC(CN)CC1.Cl (stereo not given),20.1
9,O=C(c1ccco1)N1CCc2ncnc(NCc3ccccn3)c2CC1,44.89
10,COc1ccc(CNC(Cn2cncn2)c2ccccc2)cc1C (stereo not given),7.595
11,Cl.NC(CC1CCCC1)c1ccccc1 (stereo not given),-17.85
12,COc1ccc(CN2C[C@@H](OCc3ccccn3)[C@H]3COC[C@H]32)cc1.O=C(O)C(F)(F)F.O=C(O)C(F)(F)F,-14.6
13,O=C(O)C(F)(F)F.c1cc(-c2ccc3nc(C4CCN(CC5CC5)CC4)nn3c2)cs1,-34.74
14,CCNc1ncc(C(=O)N2CCOC(CCCC(C)C)C2)cn1 (stereo not given),101.8
15,COc1cccc(S(=O)(=O)NC(=O)CC2CCCC2)c1,1.853
16,Cc1cnc(N2CCc3c(CNc4ccnc(C)n4)cncc3C2)nc1.Cl,12.07
17,CC(C)COC(=O)N1CC(=O)N(CCc2ccccc2)CC(O)C1 (stereo not given),34.47
18,CN1CCS(=O)(=O)[C@@H]2CCN(C(=O)CC(C)(C)C)CC[C@@H]21.O=C(O)C(F)(F)F,-1.789
19,Cc1c(Cl)c(CN2CCCC2Cn2cncn2)nc2ccccc12 (stereo not given),54.06
20,CN1CC(=O)N(c2cnn(C)c2)CC12CCN(CC1CC1)C2.O=C(O)C(F)(F)F.O=C(O)C(F)(F)F (stereo not given),-40.13
21,CCn1ccc(-c2cc(NCCCOc3ccccc3C)nc(C)n2)n1,105.6
22,Cc1nnc(N2CCCC3(CN(Cc4cccnc4)CCO3)C2)o1.O=C(O)C(F)(F)F.O=C(O)C(F)(F)F.O=C(O)C(F)(F)F (stereo not given),-2.58
23,O=CO.c1cc2nccc(CC3CCCN(Cc4c[nH]cn4)CC3)c2cn1 (stereo not given),-8.502
24,COC1CN(C(=O)OCC(C)C)CCC(=O)N(C)c2ccccc21 (stereo not given),53.04
25,Cl.O=C1CC2(CCCNC2)C(=O)N1Cc1cccc(F)c1 (stereo not given),-11.34
26,CCOC(=O)N1CCN(c2nc(CCN)nc3sc(C)c(C)c23)CC1,82.82
27,COc1ccc(NC(=O)C2OC(c3cccs3)=NN2C(C)=O)cc1 (stereo not given),19.1
28,Cc1nc(C)n(CC2CCCN2CC(=O)Nc2cc(C(C)C)no2)n1 (stereo not given),-40.94
29,CCC[C@]12CN3C[C@](C)(CN(C1)C3c1[nH]c(=O)[nH]c(=O)c1C)C2=O (stereo not given in full),-3.215
30,CCc1cc(NCCNc2cccnc2)n2nccc2n1,0.7035
